Source: PubChem BioAssay (National Center for Advancing Translational Sciences (NCATS))
S-ASM inh: human S-ASM enzyme inhibition; P17405; AID 504937; placental ASM, HMU-PC fluorogenic substrate, 60 min; actives 0.006% (n = 340,000); Potency, µM (top dose mostly 57.5 µM), for inactives: at the top dose activity change, negative = inhibition, usual class: inhibitors; also: potency is read from the fitted curve at half-maximal effect
Target sequence (P17405 47-631 limits assumed): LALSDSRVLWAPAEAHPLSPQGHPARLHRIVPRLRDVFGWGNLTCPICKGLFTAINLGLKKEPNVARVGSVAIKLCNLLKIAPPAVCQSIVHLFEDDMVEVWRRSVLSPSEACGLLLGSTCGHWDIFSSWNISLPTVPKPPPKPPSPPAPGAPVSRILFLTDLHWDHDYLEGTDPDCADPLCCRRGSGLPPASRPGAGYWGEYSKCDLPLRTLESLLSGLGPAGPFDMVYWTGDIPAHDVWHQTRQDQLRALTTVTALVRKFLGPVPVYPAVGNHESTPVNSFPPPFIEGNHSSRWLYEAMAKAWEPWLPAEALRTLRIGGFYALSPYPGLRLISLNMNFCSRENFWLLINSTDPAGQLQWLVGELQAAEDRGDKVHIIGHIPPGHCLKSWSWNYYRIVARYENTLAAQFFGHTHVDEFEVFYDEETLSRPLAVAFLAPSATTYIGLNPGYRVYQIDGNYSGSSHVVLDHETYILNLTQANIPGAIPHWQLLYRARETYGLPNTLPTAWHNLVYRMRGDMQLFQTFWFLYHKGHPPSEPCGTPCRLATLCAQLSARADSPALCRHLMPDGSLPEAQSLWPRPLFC
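Steps: dispense placental human ASM, pin compound, wait 10 min at room temperature, add HMU-PC0 substrate at 9 uM final, incubate 60 min at 37 °C, add stop solution raising pH to 10, read fluorescence.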
DT40 TDP1 CPT: DT40-hTDP1 cell growth loss with CPT; Potency, µM (top dose mostly 46.2 µM), inactives show at the highest dose activity change, negative = growth inhibition, hits mostly inhibitors; chicken DT40 Tdp1-/-;hTDP1 cells + 20 nM CPT, ATP luminescence, 48 h; actives 12% (n = 420,000); also: potency is read from the fitted curve at half-maximal effect; % is scaled to controls: 0 for no effect and ±100 for the full control effect; nearly all actives have a fitted effect of over 55% in size
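Chicken DT40 Tdp1-/- cells stably complemented with human TDP1 were seeded at 400 cells/well in medium containing 20 nM camptothecin, exposed to pin-transferred compounds, and grown at 37 °C for at least 48 hr. Viability was read as ATP luminescence.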
TDP1 cell noCPT: qHTS for Inhibitors of human tyrosyl-DNA phosphodiesterase 1 (TDP1): qHTS in cells in absence of CPT | Potency, µM (series often up to 46.2 µM), without a hit: top-dose activity change, negative = growth inhibition, hits mostly inhibitors | DT40 Tdp1-/- hTDP1 cells, no CPT, ATP luminescence, 48 h | AID 686978, 2013 | actives 15% (n = 420,000); also: potency is read from the fitted curve at half-maximal effect; % is scaled to controls: 0 for no effect and ±100 for the full control effect; nearly all actives have a fitted effect of over 55% in size
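DT40 Tdp1-/-;hTDP1 cells, no CPT (DMSO vehicle only), 400 cells/well; compounds pin-transferred; ≥48 hr, 37 °C; CellTiter-Glo 30 min RT dark, luminescence read.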
HepG2 viability: counter-screen for TGF-b inhibitors: cytotoxicity in HepG2 cells. HepG2 CAGA-GFP viability, ATP luminescence, 18 h. Potency, µM (doses to about 46.1 µM), inactives show at the top dose activity change, negative = cytotoxicity, most hits filed as cytotoxic. actives 0.76% (n = 410,000). AID 588856; also: potency is read from the fitted curve at half-maximal effect
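CellTiter-Glo luminescence gave cytotoxicity after 18 hours at 37 degrees C. The cells were HepG2 CAGA-GFP in 1% FBS DMEM, stimulated with 500 pg/mL TGF-beta after compound addition. %Activity was normalised to no-cell wells (complete cell-killing) and DMSO (no toxicity), and curves were fitted and classified.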
IL-1B inflam inh: blocks inflammasome-driven IL-1 beta release; activity change, % at 57.5 µM; actives 4.7% (n = 360,000); THP-1 LPS/ATP IL-1B secretion, AlphaLISA, 16 h; active compounds read low; in the data active = activity change below about -50%; inconclusive = mostly about -30% to -49%; also: % is scaled to controls: 0 for no effect and ±100 for the full control effect
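Secreted IL-1B measured by AlphaLISA bead assay after 16 h compound exposure of THP-1 cells; compounds (final up to 57.5 uM) added 1 h before LPS (250 ng/mL) and ATP (1.25 mM) stimulation; lower signal means less secretion.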
TGFb SMAD3 inh: TGF-b pathway inhibition. HepG2 CAGA-GFP TGF-b/SMAD3 reporter, GFP fluorescence, 18 h; TGF-beta stimulated, 500 pg/mL final. Potency, µM (series often up to 46.1 µM), inactives show at the top dose activity, negative = inhibition, actives largely listed as inhibitors. actives 1.2% (n = 410,000). AID 588855; also: potency is read from the fitted curve at half-maximal effect; % is scaled to controls: 0 for no effect and ±100 for the full control effect; nearly all actives have a fitted effect of over 65% in size
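HEPG2 CAGA-GFP, 1000 cells/well; 2 h settle, 37 C; cpd via pin tool; TGF-b 500 pg/mL final; 18 h, 37 C; GFP imaging ex488/em500-530; %Activity normalised to -TGF-b and +DMSO controls; CRC fit, curve class.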
* hit, by the source's call; ? = inconclusive; / = no result given; [ ] = dose if it differs, or a comment. Most compounds without a hit are left out; they make up all but 19% or so of the library. Unless noted, calls follow the shape of the dose curve; as a rule, active = well fitted curve in the direction sought with a large enough effect; inconclusive = small, poorly fitted or top-dose-only effect, or another doubt; inactive = no such curve, though single readings can be large; an effect the other way counts as inactive or inconclusive.

SMILES	S-ASM inh	DT40 TDP1 CPT	TDP1 cell noCPT	HepG2 viability	IL-1B inflam inh	TGFb SMAD3 inh
COc1ccc(C(=S)N2CCN(c3ccccc3Cl)CC2)cc1OC	-4%	?	16µM*	0%	0	1%
COc1ccccc1NS(=O)(=O)c1ccc(C)c(C(=O)NCCCN2CCCC2=O)c1	4%	10%	3%	3%	-18	-6%
COc1ccc(NC(=O)c2cccc3c(Br)cccc23)cc1	3%	?	?	-30%	20	-9%
COc1ccc(S(=O)(=O)c2cn(Cc3ccccc3)c3cc(N4CCCC4)c(F)cc3c2=O)cc1	/	?	5.2µM*	-9%	/	-26%
COc1cc(CN2CCN(C(O)(c3ccccc3)c3ccccc3)CC2)cc(OC)c1OC	2%	?	15µM*	-29%	-69*	-19%
Cc1ccccc1CS(=O)(=O)CCC(=O)NCc1ccc(F)cc1Cl	4%	-11%	0%	3%	18	9%
Cc1cc([N+](=O)[O-])nn1CCCC(=O)Nc1sc2c(c1C(N)=O)CCCC2	-5%	?	18µM*	-23%	?	0%
COc1cccc(C(O)c2ncc(-c3ccc(C(F)(F)F)cc3)[nH]2)c1 (stereo unspecified)	/	?	?	-41%	11	-11%
COc1ccc(-n2cc(CN(C)C(C)c3ccncn3)c(-c3cccc(F)c3)n2)cc1 (stereo unspecified)	1%	?	?	0%	-51*	-14%
CCN(CC)S(=O)(=O)c1ccc2c(c1)N(CC(=O)N1CCN(c3ccc(F)cc3)CC1)C(=O)CO2	/	?	?	0%	/	-5%
COc1ccc(NC(=O)c2cccc3ccccc23)cc1	1%	18µM*	21µM*	-2%	-7	5%
C#CCOCCOCCOCCNc1nc(N2CCN(C(=O)CCCCCCCCCCNC(=O)[C@@H](CCSC)n3cc(CCO)nn3)CC2)nc(N2CCN(C(=O)CCCCCCCCCCNC(=O)[C@H](CCCN=C(N)N)n3cc(C[C@@H](C)CC)nn3)CC2)n1	?	26µM*	?	-80%	-100*	?
Cc1ccc(S(=O)(=O)N(C)CCCC(=O)Nc2ccc(F)cc2)cc1	-2%	21µM*	-25%	-12%	1	-21%
Cc1oc2cc3oc(=O)c(CCC(=O)NCCN4CCOCC4)c(C)c3cc2c1C	128%	21µM*	?	-25%	?	-20%
Cc1ccc(S(=O)(=O)N(Cc2cccc(C)c2)C(=O)N2CCN(C)CC2)cc1	/	18%	15%	13%	2	12%
COC(=O)C1CCN(C(=O)Nc2ccccc2)CC1	7%	8%	-7%	5%	-105*	-5%
CCOc1ccc(NC(=O)c2oc3ccccc3c2NC(=O)c2c(F)cccc2F)cc1	/	?	?	-4%	/	0%
COc1ccc(Cn2c(CO)cnc2SCC(=O)NCc2ccco2)cc1	/	3%	7%	3%	/	7%
O=C(CN1CCN(Cc2ccc(Cl)cc2)C1=O)NCCCN1CCOCC1	5%	-6%	-2%	-7%	-1	-9%
N#CC(Sc1ccccn1)c1ccc(Cl)cc1 (stereo unspecified)	73%	?	?	0%	-100*	-6%
Cc1ccc(CN2C(=O)C(O)(c3c(C)[nH]c4ccccc34)c3ccccc32)cc1 (stereo unspecified)	/	6.5µM*	4.6µM*	-58%	/	?
COc1ccc(CN2CCCC(CNC(=O)c3ccc(F)cc3)C2)c(F)c1 (stereo unspecified)	0%	-4%	?	-10%	-6	3%
Cc1ccc(-c2nnc(SCC(=O)N3CCOCC3)nc2-c2ccc(C)cc2)cc1	-8%	21µM*	?	-9%	-7	14%
CCc1cccc(-n2c(C)nc3c(cnn3-c3ccc(Cl)cc3)c2=O)c1	/	5.8µM*	4.1µM*	-27%	/	?
CCCC1CC(CCc2ccccc2)OS(=O)(=O)N1 (stereo unspecified)	-8%	-12%	-24%	0%	11	-1%
SMILES	S-ASM inh	DT40 TDP1 CPT	TDP1 cell noCPT	HepG2 viability	IL-1B inflam inh	TGFb SMAD3 inh
CN(CC(=O)Nc1cccc(F)c1)CC(=O)Nc1ccccc1[N+](=O)[O-]	1%	23µM*	12µM*	-8%	5	?
COc1ccc(C)cc1NC(=O)c1ccc2c(c1)CCN2S(=O)(=O)c1ccc(Cl)cc1	/	-26%	-3%	-16%	/	?
Oc1ccc(-c2csc(Nc3ccccn3)n2)cc1	-6%	?	?	-13%	-73*	-20%
Cc1cccc(C)c1Nc1c(-c2ccccn2)nc2ccccn12	6%	6.5µM*	6.5µM*	-17%	32	?
CCCc1cc(=O)oc2c3c(c4c(c12)OC(C)(C)C=C4)OC(C)C(C)C3O (stereo unspecified)	?	8.2µM*	6.5µM*	7.9µM*	-71*	?
Cc1cc(NC(=O)CSc2nccn2-c2cccc(C)c2C)no1	2%	?	21µM*	-9%	19	-8%
Cc1nn2c(=O)cc(COC(=O)c3ccccc3NC(=O)C3CCCCC3)nc2s1	/	7%	1%	2%	/	-6%
CSCCC(NS(=O)(=O)c1ccc(C)cc1)C(=O)N1CCN(S(=O)(=O)c2ccc(F)cc2)CC1 (stereo unspecified)	-2%	0%	-25%	-3%	-3	6%
CCC(CO)Oc1cc(NC(=O)Cc2ccccc2F)c2ncn(C(C)C)c2c1 (stereo unspecified)	0%	-2%	-15%	-37%	-11	0%
O=C(Nc1cccnc1Oc1ccc(Cl)cc1)c1cccc2ccccc12	-9%	-10%	?	11%	-57*	-7%
CCOc1ccc(S(=O)(=O)NCCC(=O)NCC(c2ccccc2OC)N2CCCC2)cc1 (stereo unspecified)	-1%	-26%	1%	-12%	-5	10%
COc1ccc(C(=O)NCC2CCCO2)cc1 (stereo unspecified)	5%	-3%	1%	20%	4	31%
CCc1ccc(C(=O)c2cn(CC(=O)Nc3ccc(F)cc3)c3cc4c(cc3c2=O)OCO4)cc1	/	?	-26%	1%	/	-11%
c1ccc(-c2cccc(N3CCC4(CCNCC4)CC3)c2)cc1	/	9.2µM*	8.2µM*	/	/	/
